Laboratory results reported in PubChem BioAssay AID1445 (SRMLSC, 2008).
Out of some 220,000 compounds screened, about 910 (0.41%) were called active.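 The calls were made as follows: active = primary inhibition above the hit cutoff, then over 50% inhibition at one or more dose response concentrations (cut at about 23% in these data, passing the limit was not always enough); inconclusive = conflicting primary data, or primary hits not chosen for dose response; inactive = low primary inhibition, or under 50% at every dose.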 Only a selection was taken, and actives are over-represented in it overall. Results with a measured potency or affinity are listed apart.

Each compound was assayed against Aminopeptidase N (Plasmodium falciparum (isolate 3D7)) (UniProt O96935) (assay: malaria alanyl aminopeptidase activity blockers – biochemical, fluorogenic H-Leu-NHMec substrate, 1536-well (AID 1445;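 also: plate controls were DMSO full reaction for no effect and no enzyme background for full effect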)). Conditions: recombinant M1AAP, H-Leu-NHMec fluorogenic kinetic assay; at 30 µM, active compounds read high unless noted.
Sequence of Aminopeptidase N (Plasmodium falciparum (isolate 3D7)) (O96935 whole entry, looked up): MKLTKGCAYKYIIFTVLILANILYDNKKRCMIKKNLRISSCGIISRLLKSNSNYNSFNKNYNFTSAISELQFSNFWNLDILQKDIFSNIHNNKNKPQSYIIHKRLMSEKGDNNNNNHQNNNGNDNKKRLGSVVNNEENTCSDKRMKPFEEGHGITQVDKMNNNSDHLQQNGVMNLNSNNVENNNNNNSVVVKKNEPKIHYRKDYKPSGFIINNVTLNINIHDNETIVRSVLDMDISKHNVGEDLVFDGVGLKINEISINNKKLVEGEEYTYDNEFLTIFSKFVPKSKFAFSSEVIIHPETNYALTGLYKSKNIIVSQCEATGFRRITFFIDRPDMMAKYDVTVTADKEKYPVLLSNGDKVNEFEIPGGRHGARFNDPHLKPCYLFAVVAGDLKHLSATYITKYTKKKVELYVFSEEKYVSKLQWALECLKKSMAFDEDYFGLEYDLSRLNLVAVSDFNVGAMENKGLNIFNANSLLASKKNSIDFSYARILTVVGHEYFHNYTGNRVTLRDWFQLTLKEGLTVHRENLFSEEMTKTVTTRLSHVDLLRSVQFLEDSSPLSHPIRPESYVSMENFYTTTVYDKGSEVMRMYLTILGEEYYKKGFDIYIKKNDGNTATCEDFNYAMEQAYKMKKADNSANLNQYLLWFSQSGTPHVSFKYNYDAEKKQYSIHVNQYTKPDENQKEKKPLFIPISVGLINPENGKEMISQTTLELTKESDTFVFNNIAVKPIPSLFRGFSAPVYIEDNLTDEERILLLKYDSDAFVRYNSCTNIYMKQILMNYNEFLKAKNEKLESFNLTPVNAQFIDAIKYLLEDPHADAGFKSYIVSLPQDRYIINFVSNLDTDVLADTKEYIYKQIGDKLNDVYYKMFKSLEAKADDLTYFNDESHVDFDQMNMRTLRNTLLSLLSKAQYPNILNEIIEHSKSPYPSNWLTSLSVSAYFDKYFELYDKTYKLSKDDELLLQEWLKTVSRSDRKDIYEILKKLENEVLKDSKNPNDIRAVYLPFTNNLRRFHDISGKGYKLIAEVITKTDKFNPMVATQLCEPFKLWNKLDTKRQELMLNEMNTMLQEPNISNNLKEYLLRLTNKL

inhibition, active:
O=c1[nH]c(CN2CCN(c3ccc([N+](=O)[O-])cc3)CC2)nc2ccsc12 25.9%, COC(=O)CCP(=O)(O)Cc1ccccc1CP(=O)(O)CCC(=O)OC 25.9%, CCc1ccc(S(=O)(=O)Nc2ccc(-c3nc4cccnc4s3)cc2)s1 27.2%, C=CCn1c(Cn2nnc3ccccc32)nnc1SCC(=O)N/N=C/c1cc(Br)cc(OC)c1O 46.2%, CC(C)C(C)(C#N)NC(=O)CSc1nc2scc(-c3ccco3)c2c(=O)n1-c1ccccc1 (configuration not stated) 24.4%, COc1ccc(OC)c2sc(NC(=O)c3ccc(S(=O)(=O)N(C)C)cc3)nc12 23.5%

inhibition, inactive:
O=C(COC(=O)c1cccc2ccccc12)Nc1ncc(C(F)(F)F)cc1Cl 1.24%, CCn1c(O)c(/C=N/N=C2CCCCC2)c2cc(C3=NNC(=O)CC3)ccc21 4.81%, Cc1cccc(S(=O)(=O)NNC(=O)c2cc(-c3ccc(F)cc3)nc3ccccc23)c1 15.2%, Cn1nc(C(C)(C)C)cc1NC(=O)Nc1ccc(F)cc1F 6.33%, CC(Cc1cccs1)NC(=S)Nc1ccc(Cl)c(Cl)c1 (configuration not stated) -3.88%, O=C(CSc1nccn1-c1ccc(Cl)cc1)Nc1ccc2c(c1)OCO2 1.54%, CCC(C)(C)NC(=O)C(c1cccnc1)N(C(=O)c1csnn1)c1ccccc1 (configuration not stated) -0.28%, C=CCn1c(=NC(=O)CC)n(C)c2ccccc21 0.56%, O=C(CSc1nnc(-c2cccs2)o1)OCc1ccccc1 5.09%, O=C(N/N=C\c1ccc([N+](=O)[O-])o1)C1COc2ccccc2O1 (configuration not stated) 15.2%, COc1ccc2cc3cc(C(=O)NCCCN4CCOCC4)oc3nc2c1 18.2%, O=C(N/N=C/c1ccccc1Cl)c1[nH]c2ccc(Br)cc2c1-c1ccccc1 -5.79%, Cc1ccc(/C=N/N=C2\SCC(=O)N2CC2CC2)cc1 3.09%, CCOC(=O)CC1C(=O)NCCN1S(=O)(=O)c1ccc(C)cc1 (configuration not stated) -1.42%, Cc1cccc2cc(COC(=O)C(C)(C)C)c(=O)[nH]c12 4.55%, CS(=O)(=O)c1ccc(Cl)c(NC(=O)COC(=O)c2cccc(C#N)c2)c1 6.76%, O=C(O)c1ccc(Nc2nc(-c3cccnc3)nc3ccccc23)cc1 10.8%, CCN(CC)Cc1c(O)c(Cl)cc2c3c(c(=O)oc12)CCCC3 9.62%, Cc1nc2sc(C(c3ccc(C(C)C)cc3)N3CCN(CCO)CC3)c(O)n2n1 (configuration not stated) 1.32%, CCC(C)(C)NC(=O)C(c1ccc(C)o1)N(C(=O)c1csnn1)c1cccc(F)c1 (configuration not stated) 1.56%, COCCn1c(SCC#N)nnc1-c1ccc2c(c1)OCO2 -1.51%, COc1ccc(/C=C/C(=O)NCCSCc2ccco2)cc1 8.04%, Cc1nnc(-n2ncc(C#N)c2N)c2nn(-c3cccc(Cl)c3)c(C)c12 0.94%, COc1ccc(CCN=C(N)NS(=O)(=O)c2ccccc2)cc1OC 0.37%, COc1ccc(/C=C2\SC(=S)N(C(Cc3ccccc3)C(=O)O)C2=O)cc1 (configuration not stated) 4.89%, CSc1nc(N(C)CCO)c2sc3nc(-c4ccco4)c4c(c3c2n1)CCC4 11.4%, Cc1ccc(NC(=O)c2cc(-c3ccco3)on2)cc1C 3.16%, Nc1ccc(-c2ccc(C(=O)O)s2)cn1 28.6%, COc1ccc(NC(=O)NCc2ccco2)c(OC)c1 1.06%, C=CCn1c(CNc2ccc(C)cc2)nnc1SCC(=O)N/N=C/c1ccc(O)cc1 14.4%, O=C(c1ccc(COCC(F)(F)F)o1)N1CCCCCC1 -0.95%, NC(=O)N/N=C/c1cn(-c2ccccc2)nc1-c1cccs1 4.92%, CCNC(=O)COC(=O)C1CCC(=O)N(c2ccc(OC)cc2)C1c1ccc(OC)cc1 (configuration not stated) 12.7%, Cc1noc(C)c1S(=O)(=O)N1CCCC(C(=O)N2CCN(C3CCCCC3)CC2)C1 (configuration not stated) 8.08%, Cc1cc2oc(=O)c3c(c2cc1OCc1nn[nH]n1)CCCC3 10.1%, N#Cc1cc2c(N)c(C(=O)Nc3ccccc3)sc2nc1N -0.33%, O=C1Nc2ccccc2C1=Nc1ccc(S(=O)(=O)Nc2nccs2)cc1 9.76%, COc1ccc(NC(=O)c2ccccc2F)cc1Cl 5.75%, Cc1c(O)ccc2c3c(c(=O)oc12)CCCC3 20.9%, Cc1ccc(C(=O)NC(=S)NCC2CCCO2)cc1Br (configuration not stated) 3.05%, CCOc1ccccc1NC(=S)NCCCn1ccnc1 -1.93%, Cc1cccc(C)c1NC(=O)C1C2C=CC(C2)C1C(=O)NCc1ccccn1 (configuration not stated) 15.1%, COc1cc(CNC(C)(C)C)cc(Br)c1OCc1cccs1 6.22%, CC12CCCCC1c1ccccc1C(=NCC(=O)O)N2 (configuration not stated) 2.45%, O=C(NN1C(=O)C2C3C=CC(O3)C2C1=O)c1cccc(O)c1 (configuration not stated) 6.69%, Cn1c(SCC(=O)N(Cc2ccccc2)C(C)(C)C)nc2ccccc21 -3.33%, CC(=O)NNC(=S)NCCc1ccccc1 6.55%, CNCc1ccccc1Sc1ccc(OC)cc1 -3.58%, CC(=O)c1sc(-c2ccc(F)cc2)cc1NS(=O)(=O)c1ccc(C)cc1 0.65%, COc1cc(/C=C2\SC(=S)N(NC(=O)c3cccnc3)C2=O)ccc1O 19.8%, CN(C)/C=C(\C=O)c1onc(-c2ccccc2Cl)c1C#N 6.68%, Cc1cnc(C(=O)Nc2ccccc2F)cn1 0.48%, CCOC(=O)C1=C(O)/C(=C/c2ccc(OCC(=O)O)c(OC)c2)SC1=Nc1ccc(OCC)cc1 13.2%, CCOc1cccc2cc(C(=O)Nc3ccccc3-c3ccccc3)c(=O)oc12 1.66%, COc1ccc(/C=N/NC(=O)c2ccccc2O)cc1Cn1cc([N+](=O)[O-])cn1 5.5%, Cc1ccccc1CS(=O)(=O)c1cn(CC(=O)N2CCC(C)CC2)c2ccccc12 9.75%
